Targets with a hit are over-represented here; the source holds about 8,800 in all. About 0.5% of all pairs of compound and target were hits.

UniProt P27144, sequence (P27144 whole entry, looked up): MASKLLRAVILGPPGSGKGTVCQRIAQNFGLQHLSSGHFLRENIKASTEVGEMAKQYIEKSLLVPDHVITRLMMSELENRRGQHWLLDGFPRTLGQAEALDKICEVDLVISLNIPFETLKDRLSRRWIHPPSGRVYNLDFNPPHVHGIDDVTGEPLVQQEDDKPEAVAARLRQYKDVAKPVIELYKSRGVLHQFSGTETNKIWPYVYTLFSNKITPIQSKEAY
UniProt Q9BRQ8, sequence (Q9BRQ8 whole entry, looked up): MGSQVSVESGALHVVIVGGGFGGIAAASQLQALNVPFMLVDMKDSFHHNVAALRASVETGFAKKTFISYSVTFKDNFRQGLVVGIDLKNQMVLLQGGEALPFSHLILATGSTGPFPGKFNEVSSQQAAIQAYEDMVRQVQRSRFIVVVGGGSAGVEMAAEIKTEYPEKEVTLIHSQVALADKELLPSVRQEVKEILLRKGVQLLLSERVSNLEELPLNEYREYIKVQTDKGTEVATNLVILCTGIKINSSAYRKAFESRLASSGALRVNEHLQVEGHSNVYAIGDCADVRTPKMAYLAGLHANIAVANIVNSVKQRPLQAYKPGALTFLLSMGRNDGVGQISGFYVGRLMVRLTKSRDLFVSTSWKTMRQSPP
UniProt Q9NWX5, sequence (Q9NWX5 whole entry, looked up): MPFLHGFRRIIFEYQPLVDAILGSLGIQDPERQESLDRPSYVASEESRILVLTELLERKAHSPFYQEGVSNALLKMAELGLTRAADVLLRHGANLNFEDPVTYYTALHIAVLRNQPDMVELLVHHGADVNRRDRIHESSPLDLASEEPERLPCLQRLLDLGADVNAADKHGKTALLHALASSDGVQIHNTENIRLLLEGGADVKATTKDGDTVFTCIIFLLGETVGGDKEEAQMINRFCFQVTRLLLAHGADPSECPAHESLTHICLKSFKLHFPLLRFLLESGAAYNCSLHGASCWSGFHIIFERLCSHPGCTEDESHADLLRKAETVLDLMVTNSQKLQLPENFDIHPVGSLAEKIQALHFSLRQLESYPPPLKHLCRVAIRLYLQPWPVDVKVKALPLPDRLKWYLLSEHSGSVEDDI
UniProt Q9NUQ8, sequence (Q9NUQ8 whole entry, looked up): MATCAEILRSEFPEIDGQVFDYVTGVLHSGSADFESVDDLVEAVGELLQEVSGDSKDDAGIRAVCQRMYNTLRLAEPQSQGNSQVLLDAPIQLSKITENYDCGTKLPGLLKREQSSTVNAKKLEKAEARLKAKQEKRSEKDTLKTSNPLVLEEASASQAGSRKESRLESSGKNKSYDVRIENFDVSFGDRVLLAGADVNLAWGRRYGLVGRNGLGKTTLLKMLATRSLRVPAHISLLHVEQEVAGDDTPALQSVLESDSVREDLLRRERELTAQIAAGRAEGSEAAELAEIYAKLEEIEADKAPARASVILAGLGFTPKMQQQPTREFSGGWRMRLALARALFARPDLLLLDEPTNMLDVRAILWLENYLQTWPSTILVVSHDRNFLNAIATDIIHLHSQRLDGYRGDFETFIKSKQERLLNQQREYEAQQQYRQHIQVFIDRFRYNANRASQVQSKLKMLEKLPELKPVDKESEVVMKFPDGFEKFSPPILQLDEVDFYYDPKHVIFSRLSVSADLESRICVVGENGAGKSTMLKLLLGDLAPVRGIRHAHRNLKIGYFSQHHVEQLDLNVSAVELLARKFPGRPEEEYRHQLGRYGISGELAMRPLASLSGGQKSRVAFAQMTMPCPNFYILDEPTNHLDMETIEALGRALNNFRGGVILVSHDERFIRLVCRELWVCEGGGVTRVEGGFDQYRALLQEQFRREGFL
UniProt Q96NW4, sequence (Q96NW4 whole entry, looked up): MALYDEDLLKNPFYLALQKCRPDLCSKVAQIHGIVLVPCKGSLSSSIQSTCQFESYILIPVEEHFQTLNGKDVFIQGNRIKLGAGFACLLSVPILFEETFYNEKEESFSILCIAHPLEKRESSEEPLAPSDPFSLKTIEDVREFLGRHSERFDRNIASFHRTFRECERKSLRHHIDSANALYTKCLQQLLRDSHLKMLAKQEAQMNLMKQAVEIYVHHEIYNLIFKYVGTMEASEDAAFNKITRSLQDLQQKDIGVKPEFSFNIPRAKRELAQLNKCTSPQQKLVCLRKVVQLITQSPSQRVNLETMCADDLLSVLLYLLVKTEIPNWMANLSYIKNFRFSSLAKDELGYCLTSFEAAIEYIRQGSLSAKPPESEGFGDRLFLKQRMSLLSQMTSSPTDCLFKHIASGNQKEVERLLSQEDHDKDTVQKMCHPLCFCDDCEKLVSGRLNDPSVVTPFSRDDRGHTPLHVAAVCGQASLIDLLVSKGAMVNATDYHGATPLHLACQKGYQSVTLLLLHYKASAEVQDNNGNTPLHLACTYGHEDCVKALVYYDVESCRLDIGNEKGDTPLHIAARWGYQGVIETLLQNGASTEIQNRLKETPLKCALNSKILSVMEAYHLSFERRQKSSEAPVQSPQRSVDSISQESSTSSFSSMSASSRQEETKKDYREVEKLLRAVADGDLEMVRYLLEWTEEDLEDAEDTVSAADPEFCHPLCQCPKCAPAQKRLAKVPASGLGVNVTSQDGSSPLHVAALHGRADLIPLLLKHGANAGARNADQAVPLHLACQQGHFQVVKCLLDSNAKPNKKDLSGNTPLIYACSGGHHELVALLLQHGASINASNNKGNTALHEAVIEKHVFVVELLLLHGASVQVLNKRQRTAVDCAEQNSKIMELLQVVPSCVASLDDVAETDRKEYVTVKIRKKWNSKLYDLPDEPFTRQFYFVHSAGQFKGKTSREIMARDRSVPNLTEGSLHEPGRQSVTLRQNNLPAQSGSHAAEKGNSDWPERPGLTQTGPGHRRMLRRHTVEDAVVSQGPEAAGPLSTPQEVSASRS
UniProt O43823, sequence (O43823 whole entry, looked up): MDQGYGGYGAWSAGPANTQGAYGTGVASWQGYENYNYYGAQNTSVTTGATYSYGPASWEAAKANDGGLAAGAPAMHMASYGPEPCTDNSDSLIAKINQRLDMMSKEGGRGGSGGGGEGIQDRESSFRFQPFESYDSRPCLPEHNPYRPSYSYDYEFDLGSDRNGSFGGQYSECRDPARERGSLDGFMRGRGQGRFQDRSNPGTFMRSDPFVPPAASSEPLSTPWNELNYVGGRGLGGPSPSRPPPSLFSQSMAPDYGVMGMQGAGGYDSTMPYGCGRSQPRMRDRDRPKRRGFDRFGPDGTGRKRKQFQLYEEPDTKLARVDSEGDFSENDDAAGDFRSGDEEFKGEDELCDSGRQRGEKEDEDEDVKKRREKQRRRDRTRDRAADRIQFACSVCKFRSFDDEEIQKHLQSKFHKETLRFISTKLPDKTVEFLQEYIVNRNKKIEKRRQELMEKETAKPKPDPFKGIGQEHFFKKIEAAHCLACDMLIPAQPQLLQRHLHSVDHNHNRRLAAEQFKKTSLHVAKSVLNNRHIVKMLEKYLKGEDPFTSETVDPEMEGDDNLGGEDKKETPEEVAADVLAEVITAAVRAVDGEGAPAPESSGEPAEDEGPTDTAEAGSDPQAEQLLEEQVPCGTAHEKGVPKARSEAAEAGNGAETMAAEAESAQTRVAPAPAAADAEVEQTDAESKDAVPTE
UniProt Q9H1I8, sequence (Q9H1I8 whole entry, looked up): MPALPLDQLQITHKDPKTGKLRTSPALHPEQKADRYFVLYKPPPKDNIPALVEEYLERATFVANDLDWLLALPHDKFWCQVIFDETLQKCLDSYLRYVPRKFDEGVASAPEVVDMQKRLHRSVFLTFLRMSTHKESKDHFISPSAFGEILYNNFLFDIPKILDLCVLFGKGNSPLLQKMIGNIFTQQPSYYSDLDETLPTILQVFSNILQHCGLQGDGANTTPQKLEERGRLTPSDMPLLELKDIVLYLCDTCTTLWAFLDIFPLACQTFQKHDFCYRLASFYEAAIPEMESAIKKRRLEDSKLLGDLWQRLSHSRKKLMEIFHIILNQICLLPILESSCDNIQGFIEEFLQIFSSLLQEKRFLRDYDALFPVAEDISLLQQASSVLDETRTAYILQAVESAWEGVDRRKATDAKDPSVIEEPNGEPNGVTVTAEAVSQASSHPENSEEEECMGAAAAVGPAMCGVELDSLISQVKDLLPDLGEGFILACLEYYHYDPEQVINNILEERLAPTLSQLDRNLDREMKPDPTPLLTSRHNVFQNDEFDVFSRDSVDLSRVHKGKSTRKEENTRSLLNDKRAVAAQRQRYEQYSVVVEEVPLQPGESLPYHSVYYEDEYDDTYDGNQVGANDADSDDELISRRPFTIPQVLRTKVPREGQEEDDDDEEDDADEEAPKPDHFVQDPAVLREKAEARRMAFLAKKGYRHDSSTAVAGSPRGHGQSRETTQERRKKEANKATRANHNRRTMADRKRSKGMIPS
UniProt O00116, sequence (O00116 whole entry, looked up): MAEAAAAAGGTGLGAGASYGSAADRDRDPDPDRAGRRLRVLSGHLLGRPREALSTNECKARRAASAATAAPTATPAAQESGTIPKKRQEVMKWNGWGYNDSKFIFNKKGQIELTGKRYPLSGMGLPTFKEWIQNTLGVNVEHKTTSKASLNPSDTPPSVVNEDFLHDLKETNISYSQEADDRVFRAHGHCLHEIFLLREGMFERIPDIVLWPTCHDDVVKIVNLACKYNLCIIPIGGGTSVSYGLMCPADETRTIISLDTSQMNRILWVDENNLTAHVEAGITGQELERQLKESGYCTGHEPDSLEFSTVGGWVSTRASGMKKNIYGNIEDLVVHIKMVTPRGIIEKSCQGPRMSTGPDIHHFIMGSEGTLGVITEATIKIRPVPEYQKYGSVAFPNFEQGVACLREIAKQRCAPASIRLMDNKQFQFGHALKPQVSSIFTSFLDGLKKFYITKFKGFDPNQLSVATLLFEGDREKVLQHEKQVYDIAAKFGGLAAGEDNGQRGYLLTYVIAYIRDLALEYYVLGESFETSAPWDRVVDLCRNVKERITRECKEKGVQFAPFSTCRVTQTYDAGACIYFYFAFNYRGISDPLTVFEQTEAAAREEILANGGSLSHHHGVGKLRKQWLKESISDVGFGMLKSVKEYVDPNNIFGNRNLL

Compound in the experiment: CNc1nc(-c2ccc3c(N)n[nH]c3c2)cc(N2C[C@@H](C(=O)NC3CCCCC3)CC[C@H]2C)n1
As to the kind of experiment: log2 fold change, soluble protein after heating vs DMSO (PISA); higher = thermal stabilisation; K562 lysate, 10 uM; active = over 0.2 and 3.5 SD of the protein, either way, in both replicates (recomputed). In outline:
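To prepare the extract, K562 pellets were dounce-homogenised in PBS pH 7.4 with 1 mM MgCl2, giving crude material at 1 mg/mL protein. This was treated with 10 μM compound for 30 min, then heated in aliquots for 3 min over 48°C-58°C before pooling and addition of NP-40 to 0.5% at 4°C. Centrifugation at 21,000xg for 90 min left soluble protein in the supernatant, which TMTpro 16plex LC-MS/MS quantified with equalised channel sums. Results are log-two fold changes in thermal stability compared with solvent controls, from duplicates.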
Turning to ABCF3 (UniProt Q9NUQ8), the log2 fold change was -0.01 (inactive). For AP3D1 isoform 5 (UniProt O14617), the log2 fold change was 0.03 (inactive).

In the case of APAF1 (UniProt O14727), the log2 fold change was 0.008 (inactive).

Take AGL (UniProt P35573): the log2 fold change was -0.002 (inactive). As for ANKRD27 (UniProt Q96NW4), the log2 fold change is 0.003 (inactive). On to AKR1B1 (UniProt P15121), for which the log2 fold change is -0.072 (inactive). Take AFF1 isoform 2 (UniProt P51825): the log2 fold change was 0.004 (inactive).

For ANXA1 (UniProt P04083), the log2 fold change was -0.055 (inactive).

On to AARS2 (UniProt Q5JTZ9), for which the log2 fold change is -0.017 (inactive). The same measure for AKAP8L (UniProt Q9ULX6): -0.109 (inactive); for AHCYL1 (UniProt O43865): 0.037 (inactive).

Consider ADRM1 (UniProt Q16186), for which the log2 fold change was 0.011 (inactive). The same measure for ALDH6A1 (UniProt Q02252): 0.091 (inactive); for ACACA isoform 4 (UniProt Q13085): -0.02 (inactive); for ASCC2 (UniProt Q9H1I8): -0.003 (inactive). The same measure for ACBD6 (UniProt Q9BR61): 0.016 (inactive); for ALG13 (UniProt Q9NP73): 0.053 (inactive). The same measure for AMD1 (UniProt P17707): 0.008 (inactive); for AK4 (UniProt P27144): 0.009 (inactive); for AIFM2 (UniProt Q9BRQ8): 0.099 (inactive). As for ASB6 (UniProt Q9NWX5), the log2 fold change was 0.099 (inactive). Under ABCF2 isoform 2 (UniProt Q9UG63) stands 0.005 (inactive). Under ARGLU1 (UniProt Q9NWB6) stands 0.01 (inactive); under ABL2 (UniProt P42684), -0.108 (inactive).

On to AKT1 (UniProt P31749), for which the log2 fold change was -0.05 (inactive).

In the case of AFF4 (UniProt Q9UHB7), the log2 fold change is 0.018 (inactive).

On to ARL1 (UniProt P40616), for which the log2 fold change was 0.088 (inactive). Regarding AKAP8 (UniProt O43823), the log2 fold change was -0.073 (inactive). Under ACLY (UniProt P53396) stands 0.01 (inactive); under ACACB (UniProt O00763), -0.043 (inactive). With ARL15 (UniProt Q9NXU5), the log2 fold change is -0.021 (inactive). Under ACAA1 (UniProt P09110) stands 0.093 (inactive); under ACADM isoform 2 (UniProt P11310), 0.386 (active). As for ALDH18A1 (UniProt P54886), the log2 fold change was -0.01 (inactive). For the target AGPS (UniProt O00116), the log2 fold change was 0.011 (inactive).

The values above are taken from the supplement of paper PMC10849652.
